Experimental data as given in the supplement of paper PMC5662767.
Structures can show the parent of a compound that is named as a salt.

Tested on: Drosophila S2 cl14 SmoIP sensor cells
Assay: normalized SmoIP GFP fluorescence (untreated unstimulated = 0%, untreated Hh-stimulated = 100%); higher = more Smo activation sensor fluorescence
Settings: compound concentration: 2 uM, 24 h
[1] = stimulation: Hh conditioned medium (+Hh)
[2] = stimulation: mock conditioned medium (-Hh)
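Also: flow cytometry read-out as median GFP intensity of gated cells, compounds added 30 min before Hh-conditioned or mock medium, mock-treated cells serving as unstimulated baseline.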

Structure (SMILES) | normalized SmoIP GFP fluorescence [1] | normalized SmoIP GFP fluorescence [2]
CC(C)(O)[C@H]1CC[C@@](C)([C@H]2[C@@H](O)C[C@@]3(C)[C@@H]4C[C@H](O[C@@H]5O[C@H](CO)[C@@H](O)[C@H](O)[C@H]5O)[C@H]5C(C)(C)[C@@H](O[C@@H]6OC[C@@H](O)[C@H](O)[C@H]6O)CC[C@@]56C[C@@]46CC[C@]23C)O1 [astragaloside-a] | 120% | -16.8%
FC(F)c1nc2ccccc2n1-c1nc(N2CCOCC2)nc(N2CCOCC2)n1 | 90.8% | -6.73%
CN(C)[C@@H](CCOc1cccc2ccccc12)c1ccccc1 [Dapoxetine-hydrochloride(Priligy)] | 115% | -13.2%
CNCCc1ccccn1 [betahistine-dihydrochloride] | 98.3% | -3.05%
CC1(COc2ccc3c(c2)ncn3-c2ccc3cccc(N4CCC(N)CC4)c3n2)COC1 | 260% | 77.9%
CNCCC(Oc1ccc(C(F)(F)F)cc1)c1ccccc1 (stereo not drawn) [Fluoxetine-hydrochloride] | 111% | 1.89%
CC1(C)CC(=O)c2c(C(F)(F)F)nn(-c3ccc(C(N)=O)c(N[C@H]4CC[C@H](OC(=O)CN)CC4)c3)c2C1 | 233% | 83.8%
CCOc1nc2cccc(C(=O)O)c2n1Cc1ccc(-c2ccccc2-c2noc(=O)[nH]2)cc1 [azilsartan-tak-536] | 104% | -4.7%
CCCS(=O)(=O)Nc1ccc(F)c(C(=O)c2c[nH]c3ncc(-c4ccc(Cl)cc4)cc23)c1F | 91.2% | 3.72%
Cc1cc(C)nc(NS(=O)(=O)c2ccc(NC(=S)NC(=O)COc3ccc(Br)cc3Cl)cc2)n1 | 105% | -4.81%
NC(=O)c1ccc(I)c([N+](=O)[O-])c1 | 115% | -5.22%
CCOc1cc(N)c(Cl)cc1C(=O)NCC1CN(Cc2ccc(F)cc2)CCO1 (stereo not drawn) [Mosapride-citrate] | 103% | -4.68%
O=C(NCc1ccccc1)c1csc(Nc2ccncn2)n1 [Thiazovivin] | 72.7% | -11.6%
Nc1ccccc1NC(=O)c1ccc(CNC(=O)OCc2cccnc2)cc1 | 203% | 6.74%
CN(C)CC(c1ccc(O)cc1)C1(O)CCCCC1 (stereo not drawn) [desvenlafaxine] | 105% | -0.889%
c1ccc2c(CCNc3ccc(Nc4ccncc4)cc3)c[nH]c2c1 | 106% | 10.7%
CCOC(=O)C1=C(N)Oc2ccc(Br)cc2C1C(C#N)C(=O)OCC (stereo not drawn) | 97.9% | 1.03%

Structure (SMILES) | normalized SmoIP GFP fluorescence [1] | normalized SmoIP GFP fluorescence [2]
COc1ccc2c(c1)C(=O)N(CCc1ccc(S(=O)(=O)NC(=O)NC3CCCCC3)cc1)C(=O)C2(C)C [gliquidone] | 105% | -4.01%
O=C(Nc1cccnc1)N1CCC(Cc2cccc(Oc3ccc(C(F)(F)F)cn3)c2)CC1 | 116% | -0.297%
CNC(=O)c1ccc(N2C(=S)N(c3cnc(C#N)c(C(F)(F)F)c3)C(=O)C23CCC3)cc1F | 105% | -0.0369%
Nc1cccc(-c2cc3c(Oc4cccc(O)c4)ncnc3[nH]2)c1 | 96.5% | 0.812%
CN(C)CC[C@H](CSc1ccccc1)Nc1ccc(S(=O)(=O)NC(=O)c2ccc(N3CCN(Cc4ccccc4-c4ccc(Cl)cc4)CC3)cc2)cc1[N+](=O)[O-] | 109% | 2.97%
Clc1ccc2nsnc2c1NC1=NCCN1 [Tizanidine-hydrochloride] | 105% | -5.76%
CCc1cc2c(cc1CC)CC(NC[C@H](O)c1ccc(O)c3[nH]c(=O)ccc13)C2 [indacaterol-maleate] | 107% | -2.82%
COc1cc(NC(=O)c2ccccn2)ccc1Cl | 105% | -1.74%
CC(C)c1cnn2c(NCc3ccccc3)cc(NCCCCCCN)nc12 | 105% | 10.7%
CS(=O)(=O)Nc1ccc([N+](=O)[O-])cc1Oc1ccccc1 [nimesulide] | 109% | -4.35%
O=C(O)COCCN1CCN(C(c2ccccc2)c2ccc(Cl)cc2)CC1 (stereo not drawn) [Cetirizine-di-hcl] | 90.4% | -7.27%
CCOC(=O)[C@H](CCc1ccccc1)N[C@@H](C)C(=O)N1Cc2cc(OC)c(OC)cc2C[C@H]1C(=O)O [moexipril-hydrochloride] | 126% | 3.4%
Clc1ccc(Nc2nnc(Cc3ccncc3)c3ccccc23)cc1 [Vatalanib,Dihydrochloride-Salt] | 125% | -9.22%
CC[C@H](C)C(=O)O[C@@H]1C[C@@H](C)C=C2C=C[C@H](C)[C@@H](CC[C@@H]3C[C@@H](O)CC(=O)O3)[C@H]21 [lovastatin-mevacor] | 123% | -14.7%
N#Cc1ccc(C(c2ccc(C#N)cc2)n2cncn2)cc1 [Letrozole] | 98.8% | -1.88%
O=C1C(=O)N(Cc2ccc(Cl)c(Cl)c2)c2ccccc21 [apoptosis-activator-2] | 103% | -2.82%
CC[C@H]1OC(=O)[C@H](C)[C@@H](O[C@H]2C[C@@](C)(OC)[C@@H](O)[C@H](C)O2)[C@H](C)[C@@H](O[C@@H]2O[C@H](C)C[C@H](N(C)C)[C@H]2O)[C@](C)(OC)C[C@@H](C)C(=O)[C@H](C)[C@@H](O)[C@]1(C)O [clarithromycin] | 147% | -6.97%
